# Screens from PubChem BioAssay.
# In the library only some 7.9% were active in any assay of this set; here they are far more common.
# MARV entry inh: qHTS for inhibitors of binding or entry into cells for Marburg Virus; 300,000 compounds, 1.8% hits; Marburg virus pseudotyped entry inhibition, cell reporter; Potency, µM (titrated, usually from 37.8 µM), actives largely listed as inhibitors; calls by dose curve; tested in HEK293 cells
# FMDV inh: High Throughput Screening for Foot and Mouth Disease Virus Antivirals. FMDV antiviral cell-based qHTS. AID 1159524, 2015. Potency, µM (doses to about 57.9 µM), hits mostly inhibitors. 410,000 compounds, 1.2% hits; calls by dose curve; tested in HEK293T cells; further: read-out not given here; nearly all actives have a fitted effect of over 45% in size
# HCV inhibitor: qHTS Assay for Inhibitors of Hepatitis C Virus (HCV); 340,000 compounds, 3.4% hits; Huh7.5.1 HCVcc-Cre infection, luciferase reporter, 44 h; Potency, µM (top dose mostly 41.8 µM), most hits filed as inhibitors; active means well fitted inhibition curve with a large enough effect; inconclusive means small, poorly fitted or top-dose-only effect, or another doubt; inactive means no such curve, though single readings can be large or run the other way
#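 Antiviral activity was scored by luciferase reporter output from cells infected with HCVcc-Cre (~0.5 moi) in presence of compound, 44 h infection period, cells seeded 1,000/well 4 h prior.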
# LASV entry inh: qHTS for Inhibitors of binding or entry into cells for Lassa Virus; Lassa virus pseudotype entry inhibition, cell reporter; Potency, µM (titrated, usually from 37.9 µM), hits mostly inhibitors; 300,000 compounds, 1.2% hits; AID 540256, 2011; calls by dose curve; tested in HEK293 cells; further: nearly all actives have a fitted effect of over 50% in size
# HCMV antiviral: qHTS Assay for inhibitors of the human cytomegalovirus (HCMV); activity change, negative = inhibition, % at 57.5 µM; HFF cells, HCMV-luciferase reporter, 72 h; stronger effect = lower value; 410,000 compounds, 4.5% hits; in the data active means activity change below about -60%; inconclusive means no clear call, values can overlap the other calls; inactive means above about -39%
#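 Two-dose cell screen: HFF monolayers treated with compounds and infected with luciferase-expressing HCMV at 1 PFU/cell, 72 h at 37C, then lysed for luciferase measurement.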
# Hits are given with their value; n = inactive; u = inconclusive; x = not tested or not shown; + = active, no number; ! = not active in a repeat.
SMILES,MARV entry inh,FMDV inh,HCV inhibitor,LASV entry inh,HCMV antiviral
Cc1ccc(NC(=O)Cn2c(=O)n(Cc3ccco3)c(=N)c3c4c(sc32)COC(C)(C)C4)cc1,n,n,3.16µM,n,n
CCC(=O)Nc1cc2nn(-c3ccc(C)cc3)nc2cc1C,u,6.3µM,n,u,-66!
O=c1c(-c2ccccc2)nc2cnc(Oc3ccccc3)nc2n1Cc1cccs1,x,n,x,x,x
CC(C)N1C(=O)/C(=C\c2nc3ccccc3c(=O)n2-c2ccccc2)c2ccccc21,u,18µM,u,u,-95
O=C(O)c1cccc(N/N=C/c2cccc3ccccc23)c1,2µM,4µM,n,u,n
CCOc1ccc(C(=O)Nc2ccc(C(=O)OCc3cc(=O)n4c(C)csc4n3)cc2)cc1,x,n,x,u,u
O=C(CSc1nccn1Cc1ccc(F)cc1)NC1CCCC1,n,n,n,n,-64.7!
CC(=O)NC(C)c1cc(Cl)c2ccccc2c1O (configuration not stated),x,n,x,x,n
CN(C)CCn1c2ccccc2c2nc3ccc([N+](=O)[O-])cc3cc21,u,n,n,u,-108
Cc1cccc(C(=O)OCC(=O)c2c(N)n(CC(C)C)c(=O)n(C)c2=O)c1[N+](=O)[O-],u,u,14µM,u,u
CCCCNC(=O)C1(C)CCC(=O)N1CCCn1ccnc1 (configuration not stated),x,n,x,x,-70.7
Cc1ccccc1CS(=O)(=O)c1ccc(C(=O)N2CCC(C)CC2)cc1[N+](=O)[O-],n,u,n,n,u
Cc1nc(-c2ccc(C(=O)Nc3ccc(F)cc3)cc2)cs1,6.3µM,n,u,u,u
O=C(CC1C=Cc2ccccc2N1C(=O)c1ccccc1)c1ccccc1 (configuration not stated),x,n,10µM,x,n
O=C(CCCCn1cnc2c(=S)nc[nH]c21)Nc1ccc(C(=O)O)c(O)c1,n,n,n,n,-73
C/C(=N\NC(=O)c1cc2c(s1)CCC(C)C2)c1ccc[nH]1 (configuration not stated),x,n,n,x,n
COc1ccc2nc(SCC(=O)NC3CCCCC3)[nH]c2c1,u,n,n,u,n
CC(=O)N1CC(=O)N2[C@@H](CO)[C@H](c3ccc(Br)cc3)[C@@H]2C1,x,x,x,x,n
COc1cccc(CN(C)C(=O)c2ccc(OCC(=O)Nc3cccc(C(F)(F)F)c3)c(OC)c2)c1,u,u,u,8.91µM,-86.3
Cn1cccc1C(=O)N1CCC[C@@]2(CCN(C(c3ccccc3)c3ccccc3)C2)C1,x,n,x,x,x
C[C@@H]1CC(=O)N(C)[C@H](c2ccccc2)[C@H]1S(=O)(=O)c1ccccc1,x,x,x,x,n
COC(=O)c1ccccc1NC(=S)N(Cc1ccc2c(c1)OCO2)Cc1cc2ccc(OC)cc2[nH]c1=O,u,n,u,u,-63.4
CCOCCCn1c(=N)c(S(=O)(=O)c2ccc(Cl)cc2)cc2c(=O)n3cccc(C)c3nc21,n,n,x,n,n
CCCC[C@]1(C(=O)OCC)C[C@H](CN2CCOCC2)OC1=O,n,x,x,x,x
CCc1nc2ccc(C(=O)NCc3ccc(N(C)C)cc3)cc2nc1CC,x,n,x,n,n
SMILES,MARV entry inh,FMDV inh,HCV inhibitor,LASV entry inh,HCMV antiviral
CCOC(=O)C1=C(CNCc2ccc(Cl)cc2)NC(=O)NC1c1ccccc1 (configuration not stated),n,n,x,n,n
O=C1C(=O)N(CCN2CCOCC2)C(c2ccccn2)/C1=C(/O)c1ccc(F)cc1 (configuration not stated),n,n,n,n,n
O=C(O)CNc1ccc(S(=O)(=O)C(F)(F)F)cc1[N+](=O)[O-],n,n,n,n,n
NC(=O)c1cc2ccncc2c2ccccc12,x,n,n,x,-99
Cc1ccc(C(=O)N/C(=C\c2ccc(-c3ccc(Br)cc3)o2)C(=O)NCCCN(C)C)cc1,x,u,2µM,x,-101
COc1ccc([C@@H]2CC(=O)c3c(O)cc(O)cc3O2)cc1O,u,n,n,x,n
COc1cc([C@@H]2c3cc4c(cc3[C@@H](O[C@@H]3O[C@@H]5CO[C@@H](C)O[C@@H]5[C@H](O)[C@@H]3O)[C@H]3COC(=O)[C@H]23)OCO4)cc(OC)c1O,x,n,x,x,x
COc1ccc([C@H]2N[C@]3(CCCN(Cc4ccccc4)C3=O)[C@H]3C(=O)N(Cc4ccccc4)C(=O)[C@@H]23)cc1,x,n,x,x,n
CCc1ccc(NC(=O)CSc2nnc(-c3n[nH]c4ccccc34)n2-c2ccccc2)cc1,u,u,u,n,n
Cc1csc(NC(=O)CS(=O)(=O)Cc2ccccc2)n1,u,n,n,n,-71
Cc1ccccc1NS(=O)(=O)c1cc(C(=O)N2CCCC2)ccc1Cl,n,n,x,n,n
COc1ccc2nc(N/C(N)=N/C(=S)Nc3c(C)cccc3C)nc(C)c2c1,u,n,u,u,-71.4
Cc1ccc2cc(CCNS(=O)(=O)c3ccc(F)cc3)c(=O)[nH]c2c1C,x,u,n,x,n
COc1ccc(-c2noc(N3CCC(C(=O)N4CCN(c5cccc(C)c5C)CC4)CC3)n2)cc1,x,n,x,n,n
O=C(CSc1nnc(-c2n[nH]c3ccccc23)n1-c1ccccc1)Nc1cccc(Cl)c1,u,n,n,u,-73.1
CN(C)Cc1c(O)ccc2c1O/C(=C\C=C\c1ccccc1)C2=O,x,n,n,x,-65
CN(C)CCNC(=O)/C(=C/c1ccc(-c2ccc(Cl)cc2Cl)o1)NC(=O)c1ccccc1,6.3µM,u,10µM,u,u
O=c1cc(C(F)(F)F)[nH]c2ccc(OC(F)(F)F)cc12,u,u,u,u,-94.6
O=C(CCCN1C(=O)c2cccc3cccc(c23)C1=O)NCc1ccco1,x,n,n,x,-88.9
COc1cc(C2=CCN(C(C)=O)CC2)ccc1OC(C)=O,x,n,x,x,n
CN1C(=O)C(C)(C)c2cc(S(=O)(=O)N3CCCC(C(=O)NCc4ccccc4Cl)C3)ccc21 (configuration not stated),x,u,u,x,n
CC(C)(C)OC(=O)N1CCC[C@H]1C(=O)O,x,n,n,x,n
CC(C)Oc1ccc(CNC(=O)c2cc3ccccn3n2)cc1,x,n,x,u,n
CCCCNC(=O)CSc1nc2cc3c(cc2c(=O)n1Cc1ccc(C(=O)NCCc2ccc(OC)c(OC)c2)cc1)OCO3,x,n,x,n,n
Cc1ccc2[nH]cc(C(=O)CCl)c2c1,u,11µM,25µM,u,-91
Cc1ccc(C)c(N2CCN(CCCNC(=O)CCC(=O)N3CCOc4ccc(Cl)cc43)CC2)c1,x,x,x,x,-83
CC1(C)Cc2c(sc3c2c(=N)n(Cc2ccco2)c(=O)n3Cc2ccc(F)cc2)CO1,u,n,u,7.08µM,n
